From PubChem BioAssay (Tox21)
Unmarked numbers belong to inactive results. Activity calls are given as the source filed them. Calls come from the whole dose curve; as a rule, active = well fitted curve in the direction sought with a large enough effect in the repeat runs; inconclusive = weak or mixed curves; inactive = flat fitted curve, though single readings scatter.

Assay: qHTS assay to test for compound auto fluorescence at 590 nm (red) in HEK293 cell free culture (AID 720683)
Details: cell-free medium autofluorescence, Ex540/Em590 red; series mostly up to 91.3 µM; fluorescence, % of fluorescent control: at the top concentration
Description: U.S. Tox21 Program National Center for Advancing Translational Sciences [NCATS] NIH Chemical Genomics Center [NCGC] U.S. Environmental Protection Agency [EPA] National Institutes of Environmental Health Sciences [NIEHS] National Toxicology Program [NTP] U.S. Food and Drug Administration [FDA] Tox21 Assay Overview: Compound auto fluorescence often interferes with screening of the compound library against various biological targets and signaling pathways. Some of these compounds may have fluorophoric properties. Such properties may interfere with the assay outputs resulting in false positives and/or negatives. To decrease such complications and ensure the compound activities are relevant in terms of biological response, the Tox21 10K compound library was screened for auto fluorescence. From the fluorophores used as reporter signals in our screening assays, the auto fluorescence equivalencies of compounds against three fluorophores have been evaluated: Triamterene, Fluorescein and Rose Bengal sodium for blue, green and red fluorescence, respectively. The fluorescence intensities were measured using Excitation/Emission wavelengths at 405/460nm, 485/535nm and 540/590nm for blue, green and red labels, respectively. This assay includes the red fluorescence data.
Tox21 Assay Protocol Summary: 5 uL of culture medium (DMEM containing 10% FBS) per well was dispensed into black wall/clear bottom 1536-well plates using a Multidrop Combi Dispenser (ThermoFisher Scientific, Waltham, MA). After 23 nL compound or DMSO vehicle was transferred into assay plate by a pintool work station (Kalypsys, San Diego, CA), fluorescence intensities in the assay plates were measured by an Envision (PerkinElmer, Shelton, CT) plate reader using three labels for measuring blue, green and red fluorescence at […] 460, 535 and 590nm respectively.
% is set by controls: 0 for no effect and ±100 for the full control effect.

Row | Structure (SMILES) | fluorescence, % of fluorescent control | outcome
1 | O[C@@H]1CO[C@H]2[C@@H]1OC[C@@H]2O | -0.562% [at 46 µM] | 
2 | CC[C@]1(O)C[C@H]2CN(CCc3c([nH]c4ccccc34)[C@@](C(=O)OC)(c3cc4c(cc3OC)N(C=O)[C@H]3[C@@](O)(C(=O)OC)[C@H](OC(C)=O)[C@]5(CC)C=CCN6CC[C@]43[C@@H]65)C2)C1 | 0.0873% [at 46 µM] | 
3 | CN1C(=O)OC(C)(C)C1=O |  | inactive
4 | CC1=C(Br)C(=O)C(Br)=C/C1=C(/c1ccccc1S(=O)(=O)O)c1cc(Br)c(O)c(Br)c1C | -0.0506% | 
5 | NNC(=O)CP(=O)(c1ccccc1)c1ccccc1 | -0.0068% [at 46 µM] | 
6 | N#CCCN(CCO)CCO | -0.313% | 
7 | Nc1nnc(-c2ccc([N+](=O)[O-])o2)o1 | -0.723% | 
8 | CN1CCCC(CC2c3ccccc3Sc3ccccc32)C1 (stereo not given) | 0.0507% [at 18.6 µM] | 
9 | NC1[C@H]2CN(c3nc4c(cc3F)c(=O)c(C(=O)O)cn4-c3ccc(F)cc3F)C[C@@H]12 (stereo not given in full) | 0.56% [at 46 µM] | 
10 | C1C[C@@H]2[C@H]3CC[C@H](C3)[C@@H]2C1 | 0.125% | 
11 | Clc1ccc(Nc2nnc(Cc3ccncc3)c3ccccc23)cc1 |  | inactive
12 | Nc1nc2ccc([N+](=O)[O-])cc2s1 | -0.459% | 
13 | C[C@]1(Cn2ccnn2)[C@H](C(=O)O)N2C(=O)C[C@H]2S1(=O)=O | 0.117% [at 46 µM] | 
14 | O=C(CCc1ccc(O)cc1)c1c(O)cc(O)cc1O | 0.0996% [at 95.7 µM] | 
15 | CN1C(C(=O)Nc2ccccn2)=C(O)c2sccc2S1(=O)=O | 0.306% [at 18.6 µM] | 
16 | CCCCCC[C@@H](O)C/C=C\CCCCCCCC(=O)O |  | inactive
17 | c1cc(N(CC2CO2)CC2CO2)ccc1Cc1ccc(N(CC2CO2)CC2CO2)cc1 (stereo not given) | 0.0081% | 
18 | COc1cc(N)c(Cl)cc1C(=O)NC1CCN(CCCOc2ccc(F)cc2)CC1OC (stereo not given) | 0.142% [at 18.6 µM] | 
19 | NCCNCCO | 0.0243% [at 95.7 µM] | 
20 | O=C(OCC(O)CO)c1ccccc1Nc1ccnc2cc(Cl)ccc12 (stereo not given) | 0.0763% [at 18.6 µM] | 

Row | Structure (SMILES) | fluorescence, % of fluorescent control | outcome
21 | CN1CCCN=C1COC(=O)C(O)(c1ccccc1)C1CCCCC1 (stereo not given) | 0.0981% [at 46 µM] | 
22 | COc1ccccc1NC(=O)c1cc2ccccc2cc1O | 0.0133% | 
23 | Oc1ccc(Cl)c2cccnc12 | -0.437% [at 46 µM] | 
24 | Cc1cccc(N(C)C(=S)Oc2ccc3c(c2)CCC3)c1 | 0.251% [at 46 µM] | 
25 | CCCC(=O)C(=O)O | 0.181% | 
26 | CCOC(=O)OC(C)OC(=O)[C@@H]1N2C(=O)[C@@H](NC(=O)[C@H](N)c3ccccc3)[C@H]2SC1(C)C (stereo not given in full) | -0.265% [at 18.6 µM] | 
27 | CCCCCCCC/C=C\CCCCCCCCCCCC(=O)O | 0.454% [at 95.7 µM] | 
28 | COC(=O)CCS | 0.0739% | 
29 | C=C(C)CCCC(C)CCO (stereo not given) | -0.15% | 
30 | COc1ccccc1N1CCN(CCCCNC(=O)c2ccc(-c3ccc(C(C)=O)cc3)cc2)CC1 | 0.123% [at 46 µM] | 
31 | Cc1ccc(C(C)(C)O)cc1 | -0.0254% | 
32 | CC1=C(CC=O)C(C)(C)CCC1 | -0.0149% | 
33 | CCC1NC(=O)c2cc(S(N)(=O)=O)c(Cl)cc2N1 (stereo not given) | -0.121% [at 18.6 µM] | 
34 | CC(=O)[C@H]1[C@H](C#N)C[C@H]2[C@@H]3CC=C4C[C@@H](O)CC[C@]4(C)[C@H]3CC[C@@]21C | -0.121% | 
35 | CC(=O)c1ccc([N+](=O)[O-])cc1 | 0.0311% | 
36 | COc1ncnc(NS(=O)(=O)c2ccc(N)cc2)c1OC | -0.111% [at 46 µM] | 
37 | O=c1c(O)c(-c2ccc(O)cc2)oc2cc(O)cc(O)c12 |  | inactive
38 | COc1cc(C(=O)NC2CCN(C)CC2)ccc1Nc1ncc2c(n1)N(C1CCCC1)CC(F)(F)C(=O)N2C | 0.0349% | 
39 | CCC1(CO)COCOC1 | 0.108% | 
40 | CC(C)C(O)(c1ccc(OC(F)(F)F)cc1)c1cncnc1 (stereo not given) | 0.137% | 
